Reference: PubChem BioAssay (EPA / NIEHS)
Calls of active or inactive are those of the source. The calls were made as follows: active = hit-call score of the fitted dose curve at least 0.9, where 1 is the maximum; inactive = score below 0.9.

Experiments:
[1] = read-out: Interleukin-6 (IL6), IL6 (gene 3569); experiment: BSK_CASM3C_IL6: BioMAP Diversity Plus: CASM3C Assay for Interleukin-6 (IL6) Biomarker Activity for (AID 2283040); settings: primary human coronary artery smooth muscle cells; actives raise or lower the signal
[2] = read-out: Tissue plasminogen activator (tPA), PLAT (gene 5327); experiment: BSK_BE3C_tPA: BioMAP Diversity Plus: BE3C Assay for Tissue plasminogen activator (tPA) Biomarker Activity (AID 2283041); settings: primary human bronchial epithelial cells; actives raise or lower the signal
In short: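 Primary human lung bronchial epithelial cultures receive test chemical; after 24 h, tPA is quantified by ELISA, and gain or loss of signal is fitted bidirectionally relative to DMSO baseline.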

[3] = read-out: Interleukin-8 (IL8), CXCL8 (gene 3576); experiment: BSK_CASM3C_IL8: BioMAP Diversity Plus: CASM3C Assay for Interleukin-8 (IL8) Biomarker Activity (AID 2283042); settings: primary human coronary artery smooth muscle cells; actives raise or lower the signal;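 also: IL-8 protein level quantified by ELISA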
[4] = read-out: Human Leukocyte Antigen - DR isotype (HLADR), HLA-DRA (gene 3122); experiment: BSK_CASM3C_HLADR: BioMAP Diversity Plus: CASM3C Assay for Human Leukocyte Antigen - DR isotype (HLADR) Biomarker Activity (AID 2283043); settings: primary human coronary artery smooth muscle cells; actives raise or lower the signal;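 also: cell-surface HLA-DR protein level quantified by ELISA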
[5] = read-out: Macrophage colony-stimulating factor (MCSF), CSF1 (gene 1435); experiment: BSK_CASM3C_MCSF: BioMAP Diversity Plus: CASM3C Assay for Macrophage colony-stimulating factor (MCSF) Biomarker Activity (AID 2283044); settings: primary human coronary artery smooth muscle cells; actives raise or lower the signal;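 also: M-CSF protein amount quantified by ELISA after 24 h exposure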
[6] = read-out: Low-density lipoprotein receptor (LDLR), LDLR (gene 3949); experiment: BSK_CASM3C_LDLR: BioMAP Diversity Plus: CASM3C Assay for Low-density lipoprotein receptor (LDLR) Biomarker Activity (AID 2283045); settings: primary human coronary artery smooth muscle cells; actives raise or lower the signal;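 also: LDLR protein level on the cell surface quantified by ELISA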
[7] = read-out: Monocyte Chemoattractant Protein-1 (MCP1), CCL2 (gene 6347); experiment: BSK_CASM3C_MCP1: BioMAP Diversity Plus: CASM3C Assay for Monocyte Chemoattractant Protein-1 (MCP1) Biomarker Activity (AID 2283046); settings: primary human coronary artery smooth muscle cells; actives raise or lower the signal;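 also: MCP-1 level quantified by ELISA 24 h after dosing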
[8] = BSK_CASM3C_Proliferation: Cell Proliferation Assessment in the BioMAP Diversity Plus: CASM3C Assay (AID 2283047); settings: primary human coronary artery smooth muscle cells;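 also: sulforhodamine B total protein stain as relative cell number at 560 nm; sub-confluent cells exposed 48 h before staining; fitted both ways against DMSO so gain or loss of cell number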
[9] = read-out: Monokine induced gamma interferon (MIG), CXCL9 (gene 4283); experiment: BSK_CASM3C_MIG: BioMAP Diversity Plus: CASM3C Assay for Monokine induced gamma interferon (MIG) Biomarker Activity (AID 2283048); settings: primary human coronary artery smooth muscle cells; actives raise or lower the signal;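 also: MIG protein level measured by ELISA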
[10] = read-out: serum amyloid A (SAA), SAA1 (gene 6288); experiment: BSK_CASM3C_SAA: BioMAP Diversity Plus: CASM3C Assay for serum amyloid A (SAA) Biomarker Activity (AID 2283049); settings: primary human coronary artery smooth muscle cells; actives raise or lower the signal;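 also: SAA protein level quantified by ELISA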
[11] = BSK_CASM3C_SRB: Viability Assessment in the BioMAP Diversity Plus: CASM3C Assay (AID 2283050); settings: primary human coronary artery smooth muscle cells;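 also: total protein by SRB staining as cytotoxicity measure in parallel cultures; cells exposed to compound for 24 h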
[12] = read-out: Thrombomodulin, THBD (gene 7056); experiment: BSK_CASM3C_Thrombomodulin: BioMAP Diversity Plus: CASM3C Assay for Thrombomodulin Biomarker Activity (AID 2283051); settings: primary human coronary artery smooth muscle cells; actives raise or lower the signal;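 also: thrombomodulin protein level measured by ELISA 24 h after dosing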
[13] = read-out: Tissue Factor, F3 (gene 2152); experiment: BSK_CASM3C_TissueFactor: BioMAP Diversity Plus: CASM3C Assay for Tissue Factor Biomarker Activity (AID 2283052); settings: primary human coronary artery smooth muscle cells; actives raise or lower the signal;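 also: cell surface tissue factor protein level read by ELISA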
[14] = read-out: Interferon-gamma inducible Protein 10 (IP10), CXCL10 (gene 3627); experiment: BSK_hDFCGF_IP10: BioMAP Diversity Plus: hDFCGF Assay for Interferon-gamma inducible Protein 10 (IP10) Biomarker Activity (AID 2283053); settings: primary human foreskin fibroblasts; actives raise or lower the signal
In short: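 Primary foreskin fibroblasts, human; 24 h compound exposure; IP-10 by ELISA; bidirectional fit vs DMSO.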

[15] = read-out: Urokinase-type plasminogen activator receptor (uPAR), PLAUR (gene 5329); experiment: BSK_CASM3C_uPAR: BioMAP Diversity Plus: CASM3C Assay for Urokinase-type plasminogen activator receptor (uPAR) Biomarker Activity (AID 2283054); settings: primary human coronary artery smooth muscle cells; actives raise or lower the signal;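 also: cell-surface uPAR protein level quantified by ELISA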
[16] = read-out: Vascular cell adhesion molecule 1 (VCAM1), VCAM1 (gene 7412); experiment: BSK_CASM3C_VCAM1: BioMAP Diversity Plus: CASM3C Assay for Vascular cell adhesion molecule 1 (VCAM1) Biomarker Activity (AID 2283055); settings: primary human coronary artery smooth muscle cells; actives raise or lower the signal;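 also: VCAM-1 protein level quantified by ELISA on the cells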
[17] = read-out: Collagen III, COL3A1 (gene 1281); experiment: BSK_hDFCGF_CollagenIII: BioMAP Diversity Plus: hDFCGF Assay for Collagen III Biomarker Activity (AID 2283056); settings: primary human foreskin fibroblasts; actives raise or lower the signal
In short: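 Cells: human foreskin fibroblasts, primary. Dosing followed by 24 h incubation, then ELISA for collagen III. Both increases and decreases scored relative to DMSO.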

[18] = read-out: Epidermal growth factor receptor (EGFR), EGFR (gene 1956); experiment: BSK_hDFCGF_EGFR: BioMAP Diversity Plus: hDFCGF Assay for Epidermal growth factor receptor (EGFR) Biomarker Activity (AID 2283057); settings: primary human foreskin fibroblasts; actives raise or lower the signal
In short: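 hDFCGF system, primary human foreskin fibroblasts; compound 24 h; EGFR measured by ELISA; DMSO = negative control/baseline; bidirectional fitting.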

[19] = read-out: Interleukin-8 (IL8), CXCL8 (gene 3576); experiment: BSK_hDFCGF_IL8: BioMAP Diversity Plus: hDFCGF Assay for Interleukin-8 (IL8) Biomarker Activity (AID 2283058); settings: primary human foreskin fibroblasts; actives raise or lower the signal
In short: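 IL-8 levels from compound-treated primary human fibroblasts were read by ELISA at 24 h, with DMSO serving as baseline for bidirectional fitting.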

[20] = BSK_hDFCGF_Proliferation: Cell Proliferation Assessment in the BioMAP Diversity Plus: hDFCGF Assay (AID 2283059); settings: primary human foreskin fibroblasts;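 also: curves fitted for both rise and fall of signal versus DMSO baseline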
In short: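 This proliferation readout used SRB total-protein staining of human foreskin fibroblasts […], normalized to DMSO with bidirectional curve fitting.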

Measured: AC50

Cc1ccc2ncccc2c1
inactive: all assays above

CC(=O)C(C)=CC1C(C)=CCCC1(C)C (stereo not drawn)
inactive: all assays above

CCCCN(CCCC)CCCC
inactive: all assays above

CCCCCCCCCCCCCO
active: [2] 26.9 µM | [5] 34.5 µM | [7] 33.3 µM | [8] 34.2 µM | [11] 34.4 µM | [12] 20.6 µM | [14] 13.2 µM | [16] 28.3 µM | [17] 12.9 µM | [20] 8.61 µM
inactive: [1] | [3] | [4] | [6] | [9] | [10] | [13] | [15] | [18]

CCCCc1ccc2c(n1)[C@@H](c1ccc(OC)cc1C[C@H](C)C(=O)O)[C@H](C(=O)O)[C@H]2c1ccc2c(c1)OCO2
inactive: all assays above

CC(C)(C)c1cc(O)c(C(C)(C)C)cc1O
active: [2] 15.7 µM | [12] 4.92 µM | [14] 20 µM | [17] 9.11 µM | [20] 29.1 µM
inactive: all other assays above

CC(C)c1ccc(C(=O)N=C(N)N)cc1S(C)(=O)=O
not listed: [19]
inactive: all other assays above

C[Si]1(C)O[Si](C)(C)O[Si](C)(C)O[Si](C)(C)O1
not listed: [19]
inactive: all other assays above

Cc1cccc([N+](=O)[O-])c1C
not listed: [19]
inactive: all other assays above

Oc1ccc2c(c1)OC[C@@H](N1CCC(O)(c3ccc(F)cc3)CC1)[C@H]2O
inactive: all assays above

OC[C@@H](O)[C@@H](O)[C@H](O)[C@H](O)CO
not listed: [19]
inactive: all other assays above

CCCCCC(=O)O
not listed: [19]
inactive: all other assays above

CCCCCCOCCO
inactive: all assays above

CC1(C)NC(=O)NC1=O
inactive: all assays above

O=[N+]([O-])C(CO)(CO)CO
active: [20] 14.1 µM
inactive: all other assays above

Cc1nc(-c2ccc3c(c2)CCN(CCC2CCC(NC(=O)/C=C/c4ccc(F)cc4)CC2)CC3)no1 (stereo not drawn)
active: [4] 9.3 µM | [7] 13.8 µM | [8] 5.83 µM | [9] 11.7 µM | [10] 9.3 µM | [11] 9.3 µM | [16] 6.35 µM
inactive: all other assays above

Cc1c(C(=O)O)c(O)cc2c1C(=O)c1c(O)c([C@@H]3O[C@H](CO)[C@@H](O)[C@H](O)[C@H]3O)c(O)c(O)c1C2=O
active: [20] 3.88 µM
not listed: [19]
inactive: all other assays above

NCC1(Cc2noc(=O)[nH]2)CCCCC1
inactive: all assays above

COc1cc(C=O)ccc1O
not listed: [19]
inactive: all other assays above

NC(=O)Cn1c(=O)cc(CCN2CCN(c3nccc4sccc34)CC2)c2ccc(F)cc21
active: [6] 27.5 µM
not listed: [19]
inactive: all other assays above

FC(F)(F)C(F)(F)C(F)(F)C(F)(F)C(F)(F)C(F)(F)CCI
not listed: [19]
inactive: all other assays above

O=C(OCCCCCOC(=O)c1ccccc1)c1ccccc1
not listed: [19]
inactive: all other assays above

CNC(=O)[C@H]1O[C@@H](n2cnc3c(NCc4cc(Cl)ccc4OCc4cc(C)no4)ncnc32)[C@H](O)[C@@H]1N
inactive: all assays above

Cc1ccc(N(C)C)cc1
inactive: all assays above

COc1ccc2c(c1)c(CC(=O)O)c(C)n2C(=O)c1ccc(Cl)cc1
active: [17] 20 µM | [20] 13.1 µM
not listed: [19]
inactive: all other assays above
